Screening data: PubChem BioAssay, National Center for Advancing Translational Sciences (NCATS)
The list is not random: actives were taken first. Their share in the collection is about 21%.
VP16 counter = counter-screen for ROR gamma inhibitors: Gal4-VP16 reporter; Drosophila S2 Gal4-VP16 UAS-luciferase, luminescence, 20 h; Potency, µM (highest dose often 53.6 µM), for the others: at the top dose activity, negative = inhibition, actives largely listed as inhibitors; 3.5% of 310,000 active;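 also: Gal4-VP16 expression switched on by copper sulfate through the metallothionein promoter; potency is read from the fitted curve at half-maximal effect; nearly all actives have a fitted effect of over 50% in size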
ELG1 repair inh = inhibitors of ELG1-dependent DNA repair in HEK293T cells; AID 504467; Potency, µM (highest dose often 46.1 µM), for inactives: at the highest dose activity change, negative = inhibition, most hits filed as inhibitors; 2.3% of 330,000 active; HEK293T ELG1-luciferase reporter, luminescence, 16 h; DNA damage induced by 5-fluorouridine; also: potency is read from the fitted curve at half-maximal effect; nearly all actives have a fitted effect of over 55% in size
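Cells (2,000 per well) received 5-fluorouridine plus test compound or DMSO and were incubated 16 hr at 37 °C, 5% CO2. Luciferase activity was read by luminescence 30 min after ONE-Glo addition; signal suppression marked inhibition of damage-induced ELG1 function.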
TDP1 cell noCPT = qHTS for Inhibitors of human tyrosyl-DNA phosphodiesterase 1 (TDP1): qHTS in cells in absence of CPT | DT40 Tdp1-/- hTDP1 cells, no CPT, ATP luminescence, 48 h | Potency, µM (series often up to 46.2 µM), for the others: at the top dose activity change, negative = growth inhibition, actives largely listed as inhibitors | 15% of 420,000 active | AID 686978, 2013; also: potency is read from the fitted curve at half-maximal effect; nearly all actives have a fitted effect of over 55% in size
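Stably hTDP1-transfected Tdp1-null chicken DT40 cells were treated with library compounds minus camptothecin and grown for at least 48 hr at 37 °C, after which cellular ATP was quantified by luminescence.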
IL1B secr inh = blocks inflammasome-driven IL-1 beta release; THP-1 LPS/ATP IL-1B secretion, AlphaLISA, 16 h; active compounds read low; activity change, % at 57.5 µM; 4.7% of 360,000 active; AID 743279; in the data active = activity change below about -50%; inconclusive = mostly about -30% to -49%
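Secreted IL-1B measured by AlphaLISA bead assay after 16 h compound exposure of THP-1 cells; compounds (final up to 57.5 uM) added 1 h before LPS (250 ng/mL) and ATP (1.25 mM) stimulation; lower signal means less secretion.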
DT40 TDP1 CPT = DT40-hTDP1 cell growth loss with CPT; chicken DT40 Tdp1-/-;hTDP1 cells + 20 nM CPT, ATP luminescence, 48 h; Potency, µM (series often up to 46.2 µM), for the others: at the highest dose activity change, negative = growth inhibition, hits mostly inhibitors; 12% of 420,000 active; also: potency is read from the fitted curve at half-maximal effect; nearly all actives have a fitted effect of over 55% in size
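Chicken DT40 Tdp1-/- cells stably complemented with human TDP1 were seeded at 400 cells/well in medium containing 20 nM camptothecin, exposed to pin-transferred compounds, and grown at 37 °C for at least 48 hr. Viability was read as ATP luminescence.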
RORgamma inh = blocks mouse ROR gamma transcriptional activity; Drosophila S2 Gal4-RORgamma UAS-luciferase reporter, 20 h; Potency, µM (titrated, usually from 53.6 µM), inactives show at the highest dose activity change, negative = inhibition, actives largely listed as inhibitors; 5.4% of 310,000 active; AID 2551; P51450; also: potency is read from the fitted curve at half-maximal effect; nearly all actives have a fitted effect of over 60% in size
Target sequence (P51450 whole entry, looked up, the tested form may be a part): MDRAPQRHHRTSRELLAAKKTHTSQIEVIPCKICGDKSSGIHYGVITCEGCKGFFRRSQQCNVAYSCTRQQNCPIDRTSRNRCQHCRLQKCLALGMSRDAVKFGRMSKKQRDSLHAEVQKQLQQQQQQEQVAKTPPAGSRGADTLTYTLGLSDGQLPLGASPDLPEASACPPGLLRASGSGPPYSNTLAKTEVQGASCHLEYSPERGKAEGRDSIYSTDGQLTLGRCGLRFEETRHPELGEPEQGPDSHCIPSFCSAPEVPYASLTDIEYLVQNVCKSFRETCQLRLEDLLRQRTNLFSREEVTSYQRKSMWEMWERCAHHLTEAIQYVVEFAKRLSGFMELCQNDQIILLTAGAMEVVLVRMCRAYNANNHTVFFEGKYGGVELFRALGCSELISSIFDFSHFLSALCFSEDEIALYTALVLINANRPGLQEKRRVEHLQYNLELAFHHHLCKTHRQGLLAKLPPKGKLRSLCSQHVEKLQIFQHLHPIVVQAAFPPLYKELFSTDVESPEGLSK
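A Gal4/UAS one-hybrid system in insect cells: metallothionein-promoter Gal4–ROR gamma fusion plus Photinus luciferase reporter. Copper sulfate 700 uM final, 20 hr ambient incubation, luminescent detection after 10 min with reagent.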
* marks the source's active call; other numbers are inactive results; ? = inconclusive; . = no result shown; ! = a repeat was not active; [ ] = remark or other dose. Unless noted, calls follow the shape of the dose curve; as a rule, active = well fitted curve in the direction sought with a large enough effect; inconclusive = small, poorly fitted or top-dose-only effect, or another doubt; inactive = no such curve, though single readings can be large; an effect the other way counts as inactive or inconclusive. % is scaled to controls: 0 for no effect and ±100 for the full control effect.

SMILES	VP16 counter	ELG1 repair inh	TDP1 cell noCPT	IL1B secr inh	DT40 TDP1 CPT	RORgamma inh
Cn1nccc1C(=O)NCC1CCC2(CCN(Cc3ccc(-c4ccc(Cl)cc4)o3)CC2)O1 (stereo not drawn)	.	.	15µM*	.	?	.
CCN1c2ccccc2-c2nc3ccccc3n2C1c1ccncc1 (stereo not drawn)	1%	-19%	?	-8	?	-1%
COC(=O)c1c(OCc2ccccn2)cc(=O)n2c1CCN(Cc1cccc(C(F)(F)F)c1)CC2	.	.	-8%	.	7%	.
N#C/C(=C\c1ccc(N2CCOCC2)o1)C(=O)Nc1ccc(O)cc1	-29%	?	29µM*	-55*	?	-41%
O=S(=O)(Nc1ccc(-c2ccc(N3CCCCC3)nn2)cc1)c1ccc(OC(F)(F)F)cc1	.	.	16µM*	.	?	.
Cc1ccc(S(=O)(=O)Nc2cccc3ncccc23)cc1	-10%	-5%	-24%	32	?	28%
O=C(NC(=S)NC1CCSC1=O)c1cccs1 (stereo not drawn)	?	0%	29µM*	-15	-4%	-30%
COc1ccc(OC)c(CC2C(=O)Nc3ccc(Br)cc32)c1 (stereo not drawn)	.	.	7.3µM*	.	10µM*	.
Cc1c(CNC2CCCC2)c(C(=O)O)c(C)n1Cc1ccccc1	-8%	8%	-21%	8	-17%	13%
NCCCCCNC(=O)/C=N\O	-3%	-3%	-21%	-18	-21%	-20%
CCc1nc(NCc2cccnc2)c2oc3ccccc3c2n1	-18%	?	?	22	-25%	8%
COCC1CCCN(Cc2nc(C(c3ccccc3)c3ccccc3)no2)C1 (stereo not drawn)	?	-4%	18µM*	-4	?	?
COc1ccc(Cl)cc1C(=O)CSc1nnnn1C1CCCC1	2%	?	18µM*	?	16µM*	19%
O=C(O)c1ccc(N2C(=O)C3C4c5ccccc5C(Br)(c5ccccc54)C3C2=O)cc1 (stereo not drawn)	-9%	12%	-16%	-8	31%	-2%
N/C(=N\OC(=O)c1cccc(Br)c1)c1ccccn1	18µM*	?	12%	21	?	10µM*
O=C(Nc1ccc2c(c1)OCO2)C1CCN(S(=O)(=O)c2cccc3cccnc23)CC1	2%	-17%	-24%	-5	-9%	34%
NS(=O)(=O)c1ccc(NC(=O)c2ccc(S(=O)(=O)N3CCCCCC3)cc2)cc1	.	-2%	?	-6	?	.
Brc1ccc(C2Nc3cccc4cccc(c34)N2)o1	2%	-2%	18µM*	-77*	21µM*	3%
CCOc1ccccc1C(=O)NCC(=O)NCCCc1ccccc1	-3%	-6%	-11%	-11	6%	14%
Cc1ccc(/C=N\NC(=O)c2cc([N+](=O)[O-])cc([N+](=O)[O-])c2)o1	?	-24%	?	11	?	2.5µM*
CC(=O)c1c(C)[nH]c(C(=O)CSc2nnc(C3CCCCC3)n2N)c1C	-4%	?	13µM*	15	18µM*	7%
C=CCCC(=O)Nc1ccc(Br)cn1	-19%	-10%	18µM*	-14	?	6%
CC1(C(=O)NS(=O)(=O)Cc2ccccc2)CCN1C(=O)Cc1cc(F)ccc1F (stereo not drawn)	.	.	8%	-1	-12%	.
Cc1cc(C(=O)CSc2nc3ccccc3o2)c(C)n1CC1CCCO1 (stereo not drawn)	?	?	18µM*	6	9.2µM*	1%
COc1ccccc1C(=O)NNC(=O)C(=O)Nc1ccc(C)cc1	3%	-5%	?	40	?	11µM*
SMILES	VP16 counter	ELG1 repair inh	TDP1 cell noCPT	IL1B secr inh	DT40 TDP1 CPT	RORgamma inh
CC(=O)N1CCN(C(=O)c2ccccc2NS(=O)(=O)c2ccc(F)cc2)CC1	.	13%	3%	22	13%	.
CCOC(=O)c1ccc(N2C(=O)c3n[nH]c(-c4ccco4)c3C2c2ccc(OCC)cc2)cc1 (stereo not drawn)	.	.	16µM*	.	?	.
CN(C)CCNC(=O)c1cccc2nc3c(ccc4ccccc43)nc12	.	.	4.6µM*	-101*	5.8µM*	.
CNc1nc(-c2ccc3c(c2)CCN3C(=O)c2ccc(F)cc2)cs1	25%	-15%	?	-7	?	13%
COC(=O)C1(C(=O)OC)Cc2ccccc2N(S(=O)(=O)c2ccc(C)cc2)C1CC(C)=O (stereo not drawn)	.	.	?	27	?	.
CC(C)c1ccc(NC(=O)c2cc3c(=O)oc4ccccc4c3s2)cc1	.	.	-15%	.	-1%	.
CCc1nc2ccccc2nc1N1CCN(S(=O)(=O)c2ccccc2)CC1	-25%	?	16µM*	-90*	?	?
CCOc1ccccc1NC(=O)C(=O)c1cc(C)n(-c2ccc(F)cc2)c1C	.	.	-26%	.	?	.
COc1ccc(CCNC(=O)CSc2nc3ccsc3c(=O)n2Cc2ccccn2)cc1OC	.	.	-3%	?	-1%	.
NS(=O)(=O)c1cccc(NC(=O)CNC(=O)CC23CC4CC(CC(C4)C2)C3)c1	-5%	-10%	17%	13	-8%	-2%
CCOc1ccc(S(=O)(=O)N(CC)CC(=O)NC2CCS(=O)(=O)C2)cc1 (stereo not drawn)	.	6%	7%	-3	0%	.
COC(=O)[C@@]1(Cc2ccc(F)cc2)[C@H]2c3cc(C(=O)N(C)C)n(CCCNc4ncc(C(F)(F)F)cc4Cl)c3C[C@H]2CN1C(=O)c1ccccc1	.	.	?	0	?	.
COc1ccc(CCNC(=O)CN2C(=O)COc3ccc(S(=O)(=O)N4CCCC4)cc32)c(OC)c1	4%	-2%	16µM*!	-29	18µM*!	-5%
COc1cc(/C=N/NC(=O)c2ccncc2)ccc1OC(=O)c1cccc(F)c1	-8%	3%	-22%	16	-18%	?
Cc1cccc(N2CCN(C(=O)Cn3nc(Cc4cccnc4)c4ccccc4c3=O)CC2)c1C	.	.	8.2µM*	.	13µM*	.
O=C1N/C(=N/c2ccccn2)SC1Cc1ccccc1 (stereo not drawn)	2.5µM*	?	?	34	?	0.89µM*
CCCCOc1ncnc2c1[nH]c1ccc(OC)cc12	6%	?	?	23	?	-10%
